According to the OligoGym collection:

Target: OXSR1
Experiment: pooled miR-30 sensor sort-seq; sequence = guide strand
Details: shRNA
Further: reference of the scale not given here.

Sequence	sensor-assay potency score (higher = more potent)
TTTGATTGCCACTTTCTCCTTT	0.477
TTGAAGAAATTCTTTATTCTTT	-0.617
TATTGATTCTTTCACTCGGGGA	-0.811
TTGTCTGTAAAAACAATCCAAA	-1.04
TTTACTAACGGAACTCTGGGGA	0.644
TATCTGAGCCTTCGACACCAGA	-1.2
TTTCTTGTGAACCTGATCCTGA	0.134
TAATCTTAGTACTAGACTGATT	-1.17
TTAATCTTAGTACTAGACTGAT	-0.309
TTCATCATCACTCCACTCCCAG	-0.375
TCTTGGTTTCTTGTGAACCTGA	-0.403
TTTCTTTATCTTGAACACCAGT	-0.815

Target: P2RX3
Experiment: as above
Details: shRNA

Sequence	sensor-assay potency score (higher = more potent)
TTGATGATCCCGATGGTCCAGC	-0.677
TACCTGGTAAGCCTTCTCGTGC	-1.6
TTCCACTGTGTCCACCTCCGTG	-1.06
TTTCTCAGAAACGCTGTCGAGC	-0.254
TTGAGCAGGATGATGTCACAGA	0.136
TTCACCTTGGTTACCACCGAGG	-0.997
